Experimental data taken from PubChem BioAssay (NCATS).
Results filed as inconclusive are left out. Values without a mark were called inactive. Calls of active or inactive are those of the source. Calls follow the shape of the dose curve; as a rule, active = well fitted activation curve with a large enough effect; inconclusive = small, poorly fitted or top-dose-only effect; inactive = no such curve, though single readings can be large or run the other way.

Biological target: Cellular tumor antigen p53 (Homo sapiens) (UniProt P04637)
Assay: Primary qHTS for small molecule compounds that upregulate eGFP-tagged delta133p53alpha (in N-terminal) cells. (AID 2060322); also: nearly all actives have a fitted effect of over 75% in size;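 as to activation: series mostly up to about 56 µM; 0% = DMSO vehicle and 100% = reference activator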
Details: NCI-H358 eGFP-delta133p53alpha fluorescence, 24 h; activation: active compounds read high
How it was run: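 NCI-H358 cells pre-induced 24 h with 10 ng/ml doxycycline for eGFP-delta133p53alpha, plated dox-free and exposed 24 h at 37C to titrated compounds. Fixed, Hoechst-stained; gated GFP peak intensity by laser scanning cytometry, normalized to DMSO (0%) and 57.5 uM 5-azacytidine (100%).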
Potency is read from the fitted curve at half-maximal effect.

Sequence of Cellular tumor antigen p53 (Homo sapiens) (P04637 whole entry, looked up): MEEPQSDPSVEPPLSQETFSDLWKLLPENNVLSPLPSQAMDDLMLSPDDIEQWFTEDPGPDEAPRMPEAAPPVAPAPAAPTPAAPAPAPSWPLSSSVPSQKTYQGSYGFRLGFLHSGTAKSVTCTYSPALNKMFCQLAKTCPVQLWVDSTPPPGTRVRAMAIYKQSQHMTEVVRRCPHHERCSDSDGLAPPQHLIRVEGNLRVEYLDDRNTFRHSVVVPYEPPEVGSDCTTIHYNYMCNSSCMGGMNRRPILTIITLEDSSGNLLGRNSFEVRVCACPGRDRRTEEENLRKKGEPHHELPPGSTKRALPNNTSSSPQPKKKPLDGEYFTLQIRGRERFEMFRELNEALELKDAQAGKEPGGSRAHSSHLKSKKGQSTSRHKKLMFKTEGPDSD

Row | SMILES | activation [%] | Potency
1 | CCOC(=O)N1CCN([N+]([O-])=NOc2cc(ON=[N+]([O-])N3CCN(C(=O)OCC)CC3)c([N+](=O)[O-])cc2[N+](=O)[O-])CC1 | 5.87 | –
2 | CCN(CC)CCNc1ccc(CO)c2sc3ccccc3c(=O)c12 | 28.5 | –
3 | CC(C)NCC(O)c1ccc2ccccc2c1 (stereo not given) | -2.82 | –
4 | CC(=O)OCC(=O)[C@@]1(O)CCC2C3CCC4=CC(=O)CC[C@]4(C)C3[C@@H](O)C[C@@]21C (stereo not given in full) | 25.1 | –
5 | Nc1nc2ncc(CNc3ccc(C(=O)N[C@@H](CCC(=O)O)C(=O)O)cc3)nc2c(=O)[nH]1 | -10 | –
6 | CC(=O)Oc1ccc(C)cc1 | -17.5 | –
7 | CCCCN(CCCC)CC(O)c1cc(Cl)cc2c1-c1ccc(Cl)cc1C2=Cc1ccc(Cl)cc1 (stereo not given) | 12 | –
8 | O=C(C=Cc1cccc(S(=O)(=O)Nc2ccccc2)c1)NO | 49 | –
9 | CC(O)CN(CCN(CC(C)O)CC(C)O)CC(C)O (stereo not given) | 22 | –
10 | N#CC(=C(N)Sc1ccc(N)cc1)c1ccccc1C(F)(F)F | 19.5 | –
11 | NC(=O)C(c1ccccc1)(c1ccccc1)[C@@H]1CCN(CCc2ccc3c(c2)CCO3)C1 | – | 19.5 µM (active)
12 | Cc1cccc(N(C)C(=S)Oc2ccc3c(c2)C2CCC3C2)c1 (stereo not given) | -15.1 | –
13 | CCOCCOC(=O)/C=C/c1ccc(OC)cc1 | -3.95 | –
14 | Cc1c(Cl)cccc1Nc1ccccc1C(=O)O | 8.47 | –
15 | C[C@@H](CN(C)C)CN1c2ccccc2Sc2ccccc21 | -15.1 | –
16 | Cc1cccc(C)c1NC(=O)c1cc(S(N)(=O)=O)c(Cl)cc1O | -9.21 | –
17 | CC(=O)N[C@@H]1[C@H](O[C@@H]2c3ccc(c(Cl)c3)Oc3cc4cc(c3O[C@H]3O[C@H](CO)[C@@H](O)[C@H](O)[C@H]3NC(=O)CCCCCCCC(C)C)Oc3ccc(cc3Cl)C[C@H]3NC(=O)[C@H](N)c5ccc(O)c(c5)Oc5cc(O)cc(c5)[C@H](NC3=O)C(=O)N[C@H]4C(=O)N[C@H]3C(=O)N[C@@H]2C(=O)N[C@@H](C(=O)O)c2cc(O)cc(O[C@H]4O[C@H](CO)[C@@H](O)[C@H](O)[C@H]4O)c2-c2cc3ccc2O)O[C@H](CO)[C@@H](O)[C@@H]1O | 25.3 | –
18 | COC(=O)c1cc(Cl)ccc1NS(=O)(=O)C(F)(F)F | 8.47 | –
19 | Clc1ccccc1-c1nc(-c2ccncc2)no1 | 11.7 | –
20 | O=C(OCC1(COC(=O)c2cccnc2)CCCC(COC(=O)c2cccnc2)(COC(=O)c2cccnc2)C1O)c1cccnc1 | -11.7 | –

Row | SMILES | activation [%] | Potency
21 | CC1(C)O[C@@H]2C[C@H]3[C@@H]4CCC5=CC(=O)C=C[C@]5(C)[C@@H]4[C@@H](O)C[C@]3(C)[C@]2(C(=O)CO)O1 | 10.4 | –
22 | O=C(O)c1ccccc1NCCc1ccccc1 | -1.69 | –
23 | O=C(/C=C/c1ccccc1)OC[C@H]1O[C@@H](OC(=O)c2cc(O)c(O)c(O)c2)[C@H](O)[C@@H](O)[C@@H]1O | -19.1 | –
24 | CCc1nn(CCCN2CCN(c3cccc(Cl)c3)CC2)c(=O)n1CCOc1ccccc1 | -3.35 | –
25 | OC[C@@H](O)[C@@H](O)[C@H](O)[C@H](O)CO | -9.21 | –
26 | COC(=O)N/N=C/c1c[n+]([O-])c2ccccc2[n+]1[O-] | -30.1 | –
27 | COc1cc(C(=O)NC2CCCNC2)cc(OC)c1OC (stereo not given) | -3.95 | –
28 | CCOC(=O)NNc1ccc(N(CC)CC(C)O)nn1 (stereo not given) | 15.1 | –
29 | C[C@H](Cn1cnc2c(N)ncnc21)OCP(=O)(O)O | 61.4 | –
30 | Cc1c(C)c2c(c(C)c1OC(=O)CCC(=O)OCCO)CC[C@@](C)(CCC[C@H](C)CCC[C@H](C)CCCC(C)C)O2 | -20.9 | –
31 | CCN(CC)CC(=O)Oc1ccc(NC(C)=O)cc1 | -5.08 | –
32 | Cc1cc(C)c(NC(=O)CN(CC(=O)O)CC(=O)O)c(C)c1Br | -11.9 | –
33 | COc1cc2c(cc1OC)CN(C(=O)[C@H](C)N[C@@H](CCc1ccccc1)C(=O)O)[C@H](C(=O)O)C2 | -10.7 | –
34 | CCC(=C(c1ccc(O)cc1)c1ccc(OCCNC)cc1)c1ccccc1 | 62.8 | –
35 | O=C(O)c1ccccc1S | 19.8 | –
36 | CN1CCN(CCC(=O)N2c3ccccc3Sc3ccc(C(F)(F)F)cc32)CC1 | 18.6 | –
37 | Nc1ccc(S(=O)(=O)Nc2cnc3ccccc3n2)cc1 | -24.3 | –
38 | CCCCCCCCCCCCCCNCCO | -16.7 | –
39 | C[C@]12CCC3=C4CCC(=O)C=C4CC[C@@H]3[C@H]1CC[C@@]2(O)CC#N | 7.95 | –
40 | CCCCCCCCOc1ccc(C(=O)c2ccccc2)c(O)c1 | -2.82 | –
